The text below walks through data of PubChem BioAssay (EPA / NIEHS).

Where “and” joins values, the source holds several entries; their conditions need not be identical. Equal values may be shown once. Records with an inconclusive call do not appear. Calls of active or inactive are those of the source. How the source made its calls, unless noted: active means hit-call score of the fitted dose curve at least 0.9, where 1 is the maximum; inactive means score below 0.9.

The nature of assay [1]: BSK_4H_Eotaxin3: BioMAP Diversity Plus: 4H Assay for Eotaxin 3 Biomarker Activity (AID 2283000).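 On outcome: CCL26 protein level quantified by ELISA in parallel with SRB cytotoxicity check.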 Conditions: primary human endothelial cells (HUVEC); actives raise or lower the signal. The procedure, abridged:
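Human umbilical vein endothelial cells (BSK_4H system) dosed with test chemical; Eotaxin-3 (CCL26) measured by ELISA 24 h after dosing. Bidirectional curve fitting relative to DMSO negative control as baseline.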

In assay [2] the target is human Peroxisome Proliferator-activated Receptor delta (PPARd), PPARD (gene 5467) (UniProt Q03181). The assay can be described thus: ATG_PPARd_TRANS: Attagene TRANS-FACTORIAL HepG2 Assay for human Peroxisome Proliferator-activated Receptor delta (PPARd) (AID 2283002; active means hit-call score of the fitted dose curve at least 0.9, where 1 is the maximum). The method, boiled down: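 Fluorescence from capillary electrophoresis of labelled RT-PCR reporter fragments gives the signal; DMSO sets baseline. Cells: HepG2 transiently carrying GAL4-UAS reporter units plus chimeric nuclear receptor-Gal4 proteins, exposed to chemicals for 24 h.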

Read-out in assay [3]: Intercellular Adhesion Molecule 1 (ICAM1), ICAM1 (gene 3383)
The experiment in a line: BSK_3C_ICAM1: BioMAP Diversity Plus: 3C Assay for Intercellular Adhesion Molecule 1 (ICAM1) Biomarker Activity (AID 2283003). Conditions: primary human endothelial cells (HUVEC); actives raise or lower the signal. The method, boiled down:
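Using DMSO as baseline, bidirectional curve fitting was applied to ICAM-1 ELISA signals from HUVEC in the 3C system, measured 24 h after compound addition.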

Assay [4] can be described thus: BSK_3C_Proliferation: Cell Proliferation Assessment in the BioMAP Diversity Plus: 3C Assay (AID 2283006).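 On AC50: potency may reflect either rise or fall in cell number versus DMSO.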 Conditions: primary human endothelial cells (HUVEC). The method, boiled down: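 Measured here: sulforhodamine B (0.1%) staining of TCA-fixed sub-confluent umbilical vein endothelial cultures 48 h post-dosing, absorbance 560 nm. DMSO served as negative control and baseline; both signal gain and loss were modelled.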

The target of assay [5] is Peroxisome proliferator-activated receptor gamma (Homo sapiens) (UniProt P37231). The experiment in a line: ATG_PPARg_TRANS: Attagene TRANS-FACTORIAL HepG2 Assay for human Peroxisome Proliferator-activated Receptor-gamma (PPARg) (AID 2283007; active means hit-call score of the fitted dose curve at least 0.9, where 1 is the maximum). The method, boiled down: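 Multiplexed reporter transcription units in HepG2, 24 h dosing, reporter transcripts quantified by fluorescent RT-PCR and capillary electrophoresis. Increase over DMSO scored.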

Assay [6] deals with Nuclear receptor subfamily 1 group I member 2 (Homo sapiens) (UniProt O75469). The assay can be described thus: ATG_PXR_TRANS: Attagene TRANS-FACTORIAL HepG2 Assay for human Pregnane X Receptor (PXR) (AID 2283008; active means hit-call score of the fitted dose curve at least 0.9, where 1 is the maximum). The procedure, abridged:
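Trans-factorial format: exogenous NR-Gal4 fusion activity, not endogenous factor, in transfected human HepG2 liver cells. After 24 h dosing, RNA isolated, reverse-transcribed, amplified and resolved by capillary electrophoresis; induction scored versus DMSO.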

In assay [7] the target is Retinoic acid receptor RXR-alpha (Homo sapiens) (UniProt P19793). The experiment in a line: ATG_RXRa_TRANS: Attagene TRANS-FACTORIAL HepG2 Assay for human Retinoid X Receptor alpha (RXRa) (AID 2283012; active means hit-call score of the fitted dose curve at least 0.9, where 1 is the maximum). The method, boiled down: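 Chimeric NR-GAL4 trans-activation in HepG2, 24 h treatment; reporter transcripts quantified by fluorescence on capillary electrophoresis, analysed for upward change from DMSO.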

Assay [8] has as its target human Retinoid X Receptor beta (RXRb), RXRB (gene 6257) (UniProt P28702). The assay can be described thus: ATG_RXRb_TRANS: Attagene TRANS-FACTORIAL HepG2 Assay for human Retinoid X Receptor beta (RXRb) (AID 2283013; active means hit-call score of the fitted dose curve at least 0.9, where 1 is the maximum). The procedure, abridged:
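After a 24 h incubation with test chemical, transfected HepG2 cells carrying NR-Gal4 fusions and GAL4-UAS reporter transcription units yield RNA whose reporter cDNA is FAM-labelled, HpaI-cut and sized by capillary electrophoresis; increases over DMSO are scored.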

Assay [9] has as its target human Thyroid Receptor alpha (THRa1), THRA (gene 7067) (UniProt P10827). The experiment in a line: ATG_THRa1_TRANS: Attagene TRANS-FACTORIAL HepG2 Assay for human Thyroid Receptor alpha (THRa1) (AID 2283014; active means hit-call score of the fitted dose curve at least 0.9, where 1 is the maximum). The method, boiled down: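 Transcripts from GAL4-UAS-driven reporters, measured after 24 h compound exposure by RT-PCR plus capillary electrophoresis of 6-FAM-labeled fragments, were fitted for gain of signal relative to DMSO. Cells: transiently transfected HepG2 expressing NR-Gal4 chimeras.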

Read-out in assay [10]: E-selectin (Homo sapiens) (UniProt P16581)
The assay can be described thus: BSK_3C_Eselectin: BioMAP Diversity Plus: 3C Assay for Eselectin Biomarker Activity (AID 2283015).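 On outcome: cell surface E-selectin protein quantified by ELISA 24 h after dosing.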 The settings on record: primary human endothelial cells (HUVEC); actives raise or lower the signal. The method, boiled down: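 E-selectin ELISA readout, fitted bidirectionally relative to DMSO, taken 24 h post-dosing in HUVEC cultures of the 3C system. Overt cytotoxicity tracked with sulforhodamine B staining of parallel wells.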

Read-out in assay [11]: Interleukin-1 alpha (IL1a), IL1A (gene 3552)
The assay can be described thus: BSK_BE3C_IL1a: BioMAP Diversity Plus: BE3C Assay for Interleukin-1 alpha (IL1a) Biomarker Activity (AID 2283016). Conditions: primary human bronchial epithelial cells; actives raise or lower the signal. The procedure, abridged:
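Measured in human lung primary bronchial epithelial cells: IL-1a by ELISA at 24 h after dosing, with bidirectional fitting against DMSO.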

Read-out in assay [12]: Monocyte Chemoattractant Protein-1 (MCP1), CCL2 (gene 6347)
The assay can be described thus: BSK_3C_MCP1: BioMAP Diversity Plus: 3C Assay for Monocyte Chemoattractant Protein-1 (MCP1) Biomarker Activity (AID 2283017). Conditions: primary human endothelial cells (HUVEC); actives raise or lower the signal. The procedure, abridged: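 MCP-1 was measured by ELISA 24 h after dosing in primary HUVEC 3C cultures and fitted in both directions relative to DMSO; cytotoxicity was checked by SRB total-protein staining in parallel wells.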

Read-out in assay [13]: Monocyte Chemoattractant Protein-1 (MCP1), CCL2 (gene 6347)
The assay can be described thus: BSK_4H_MCP1: BioMAP Diversity Plus: 4H Assay for Monocyte Chemoattractant Protein-1 (MCP1) Biomarker Activity (AID 2283018). The settings on record: primary human endothelial cells (HUVEC); actives raise or lower the signal. The method, boiled down: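 Primary human umbilical vein endothelium is exposed to chemical for 24 h before MCP-1 is assayed by ELISA. Concentration-response fitted bidirectionally relative to DMSO.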

Read-out in assay [14]: Human Leukocyte Antigen - DR isotype (HLADR), HLA-DRA (gene 3122)
The assay can be described thus: BSK_3C_HLADR: BioMAP Diversity Plus: 3C Assay for Human Leukocyte Antigen - DR isotype (HLADR) Biomarker Activity (AID 2283019).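 On outcome: ELISA of cell-surface HLA-DR on HUVEC 24 h after dosing.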 Conditions: primary human endothelial cells (HUVEC); actives raise or lower the signal. The method, boiled down: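 Bidirectional fitting against DMSO was applied to the HLA-DR ELISA signal from human umbilical vein endothelial cells, 24 h post-dose. Cytotoxicity came from parallel SRB total-protein staining; 3C proliferation was counted by SRB at 48 h.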

Read-out in assay [15]: Interleukin-8 (IL8), CXCL8 (gene 3576)
The assay can be described thus: BSK_3C_IL8: BioMAP Diversity Plus: 3C Assay for Interleukin-8 (IL8) Biomarker Activity (AID 2283020). Conditions: primary human endothelial cells (HUVEC); actives raise or lower the signal. The method, boiled down:
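Using DMSO-treated wells as the baseline, bidirectional curve fitting was applied to ELISA-measured IL-8 from human umbilical vein endothelial cultures sampled 24 h after compound addition.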

Read-out in assay [16]: Monokine induced gamma interferon (MIG), CXCL9 (gene 4283)
The experiment in a line: BSK_3C_MIG: BioMAP Diversity Plus: 3C Assay for Monokine induced gamma interferon (MIG) Biomarker Activity (AID 2283021).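 On AC50: MIG protein level measured by immunoassay in the treated endothelial cultures.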 Conditions: primary human endothelial cells (HUVEC); actives raise or lower the signal. The method, boiled down: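 ELISA-measured MIG in dosed HUVEC 3C cultures at 24 h, analysed by bidirectional fitting with DMSO defining baseline activity.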

The target of assay [17] is human Peroxisome Proliferator-activated Receptor alpha (PPARa), PPARA (gene 5465) (UniProt Q07869). The assay can be described thus: ATG_PPARa_TRANS: Attagene TRANS-FACTORIAL HepG2 Assay for human Peroxisome Proliferator-activated Receptor alpha (PPARa) (AID 2283001; active means hit-call score of the fitted dose curve at least 0.9, where 1 is the maximum). The procedure, abridged:
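Transient HepG2 transfection, GAL4-UAS reporters, NR-Gal4 chimeras; 24 h compound exposure. Readout: reporter transcripts by RT-PCR, 6-FAM primer extension, HpaI digest, capillary electrophoresis. Positive direction vs DMSO baseline.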

In assay [18] the target is Retinoic acid receptor alpha (Homo sapiens) (UniProt P10276). The assay can be described thus: ATG_RARa_TRANS: Attagene TRANS-FACTORIAL HepG2 Assay for human Retinoic Acid Receptor alpha (RARa) (AID 2283005; active means hit-call score of the fitted dose curve at least 0.9, where 1 is the maximum). The procedure, abridged:
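HepG2 transiently transfected with multiplex GAL4-UAS reporter units including a human RARa–GAL4 chimera; 24 h compound exposure. Reporter mRNA quantified by RT-PCR, 6-FAM labeling and capillary electrophoresis; gain of signal versus DMSO.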

The target of assay [19] is human RAR-related Orphan Receptor gamma (RORg), RORC (gene 6097) (UniProt P51449). The assay can be described thus: ATG_RORg_TRANS: Attagene TRANS-FACTORIAL HepG2 Assay for human RAR-related Orphan Receptor gamma (RORg) (AID 2283011; active means hit-call score of the fitted dose curve at least 0.9, where 1 is the maximum). The method, boiled down: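 Reporter transcripts from a transfected RORg-GAL4 chimera in HepG2 cells were quantified 24 h after dosing by RT-PCR, 6-FAM labelling, HpaI digestion and capillary electrophoresis; increases over DMSO baseline were fitted.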
Chain of human RAR-related Orphan Receptor gamma (RORg), RORC (gene 6097) (P51449 whole entry, looked up, the tested form may be a part): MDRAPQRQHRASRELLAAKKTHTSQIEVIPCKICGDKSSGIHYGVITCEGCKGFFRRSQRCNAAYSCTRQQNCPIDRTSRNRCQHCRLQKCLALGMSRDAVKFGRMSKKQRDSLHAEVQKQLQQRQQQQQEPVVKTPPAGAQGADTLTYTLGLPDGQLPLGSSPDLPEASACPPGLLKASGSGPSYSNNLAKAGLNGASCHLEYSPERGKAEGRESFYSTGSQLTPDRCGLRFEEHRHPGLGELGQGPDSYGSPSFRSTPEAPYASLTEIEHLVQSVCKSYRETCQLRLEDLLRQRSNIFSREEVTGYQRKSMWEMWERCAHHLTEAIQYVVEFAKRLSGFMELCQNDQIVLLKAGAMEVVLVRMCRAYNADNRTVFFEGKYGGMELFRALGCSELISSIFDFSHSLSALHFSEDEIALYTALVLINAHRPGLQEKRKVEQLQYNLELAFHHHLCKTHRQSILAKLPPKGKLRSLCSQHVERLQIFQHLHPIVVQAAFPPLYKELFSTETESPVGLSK

Chain of human Peroxisome Proliferator-activated Receptor delta (PPARd), PPARD (gene 5467) (Q03181 whole entry, looked up, the tested form may be a part): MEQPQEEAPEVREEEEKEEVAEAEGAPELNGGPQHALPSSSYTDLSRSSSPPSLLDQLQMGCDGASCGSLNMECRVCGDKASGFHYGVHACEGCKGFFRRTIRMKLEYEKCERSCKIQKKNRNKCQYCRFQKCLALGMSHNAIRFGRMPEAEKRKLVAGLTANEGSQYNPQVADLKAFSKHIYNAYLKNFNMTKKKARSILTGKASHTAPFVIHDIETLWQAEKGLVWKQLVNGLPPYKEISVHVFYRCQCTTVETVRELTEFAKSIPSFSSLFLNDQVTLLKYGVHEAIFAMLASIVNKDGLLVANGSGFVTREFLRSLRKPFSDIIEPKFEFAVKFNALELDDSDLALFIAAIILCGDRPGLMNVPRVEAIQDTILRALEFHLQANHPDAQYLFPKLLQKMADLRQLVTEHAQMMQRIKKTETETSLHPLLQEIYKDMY
Chain of E-selectin (Homo sapiens) (P16581 whole entry, looked up): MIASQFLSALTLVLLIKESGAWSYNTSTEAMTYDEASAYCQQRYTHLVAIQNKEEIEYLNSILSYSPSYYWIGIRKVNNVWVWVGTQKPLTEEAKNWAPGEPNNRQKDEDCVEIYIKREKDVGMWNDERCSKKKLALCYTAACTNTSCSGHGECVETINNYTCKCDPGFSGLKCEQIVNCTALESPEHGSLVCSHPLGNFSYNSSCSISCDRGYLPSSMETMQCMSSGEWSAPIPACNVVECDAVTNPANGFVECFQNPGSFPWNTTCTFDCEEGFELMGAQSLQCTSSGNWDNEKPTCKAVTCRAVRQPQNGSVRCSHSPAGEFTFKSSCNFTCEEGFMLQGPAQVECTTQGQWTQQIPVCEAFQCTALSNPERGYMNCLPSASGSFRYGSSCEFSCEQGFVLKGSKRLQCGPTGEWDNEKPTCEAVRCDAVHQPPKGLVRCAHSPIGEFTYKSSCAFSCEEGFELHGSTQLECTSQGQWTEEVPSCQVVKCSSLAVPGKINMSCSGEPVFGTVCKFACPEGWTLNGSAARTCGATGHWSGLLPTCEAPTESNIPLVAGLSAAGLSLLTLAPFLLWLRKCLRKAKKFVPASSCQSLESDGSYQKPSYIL
Chain of Retinoic acid receptor RXR-alpha (Homo sapiens) (P19793 whole entry, looked up, the tested form may be a part): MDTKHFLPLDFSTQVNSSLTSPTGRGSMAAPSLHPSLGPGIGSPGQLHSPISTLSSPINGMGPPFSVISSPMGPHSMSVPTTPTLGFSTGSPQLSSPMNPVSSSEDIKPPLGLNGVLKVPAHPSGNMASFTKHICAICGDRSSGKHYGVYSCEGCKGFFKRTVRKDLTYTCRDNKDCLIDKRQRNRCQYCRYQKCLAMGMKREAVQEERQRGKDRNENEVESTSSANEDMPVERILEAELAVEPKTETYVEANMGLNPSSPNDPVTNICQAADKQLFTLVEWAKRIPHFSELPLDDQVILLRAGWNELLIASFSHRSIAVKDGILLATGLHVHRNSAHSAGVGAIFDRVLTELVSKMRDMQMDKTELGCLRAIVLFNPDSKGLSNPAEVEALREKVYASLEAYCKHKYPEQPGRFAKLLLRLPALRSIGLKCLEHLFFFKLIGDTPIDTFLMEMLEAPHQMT
Chain of human Thyroid Receptor alpha (THRa1), THRA (gene 7067) (P10827 whole entry, looked up, the tested form may be a part): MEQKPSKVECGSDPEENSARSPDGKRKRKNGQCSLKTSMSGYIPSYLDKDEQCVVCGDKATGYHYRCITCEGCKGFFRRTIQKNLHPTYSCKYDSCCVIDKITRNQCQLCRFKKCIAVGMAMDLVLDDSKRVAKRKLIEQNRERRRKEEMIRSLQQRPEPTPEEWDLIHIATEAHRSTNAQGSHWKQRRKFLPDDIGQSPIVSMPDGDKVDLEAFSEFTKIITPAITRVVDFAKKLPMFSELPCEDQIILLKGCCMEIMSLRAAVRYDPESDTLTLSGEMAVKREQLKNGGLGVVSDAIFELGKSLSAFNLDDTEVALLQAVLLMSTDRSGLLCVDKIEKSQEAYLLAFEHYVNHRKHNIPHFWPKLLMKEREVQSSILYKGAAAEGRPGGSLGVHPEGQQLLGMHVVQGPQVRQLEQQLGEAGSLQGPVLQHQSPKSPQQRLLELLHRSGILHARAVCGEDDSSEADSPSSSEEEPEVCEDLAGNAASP
Chain of Nuclear receptor subfamily 1 group I member 2 (Homo sapiens) (O75469 whole entry, looked up, the tested form may be a part): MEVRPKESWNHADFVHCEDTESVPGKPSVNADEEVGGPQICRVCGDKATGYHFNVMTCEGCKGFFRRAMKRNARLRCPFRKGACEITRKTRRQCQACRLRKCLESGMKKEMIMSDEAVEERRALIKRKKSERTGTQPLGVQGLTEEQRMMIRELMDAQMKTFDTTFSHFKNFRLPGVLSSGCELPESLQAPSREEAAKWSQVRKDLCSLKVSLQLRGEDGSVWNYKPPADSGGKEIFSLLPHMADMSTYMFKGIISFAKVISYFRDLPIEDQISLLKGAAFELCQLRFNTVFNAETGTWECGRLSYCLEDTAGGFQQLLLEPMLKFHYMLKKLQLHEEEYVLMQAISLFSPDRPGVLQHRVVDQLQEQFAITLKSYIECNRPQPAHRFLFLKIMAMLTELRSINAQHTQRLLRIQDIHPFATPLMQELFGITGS
Chain of Peroxisome proliferator-activated receptor gamma (Homo sapiens) (P37231 whole entry, looked up): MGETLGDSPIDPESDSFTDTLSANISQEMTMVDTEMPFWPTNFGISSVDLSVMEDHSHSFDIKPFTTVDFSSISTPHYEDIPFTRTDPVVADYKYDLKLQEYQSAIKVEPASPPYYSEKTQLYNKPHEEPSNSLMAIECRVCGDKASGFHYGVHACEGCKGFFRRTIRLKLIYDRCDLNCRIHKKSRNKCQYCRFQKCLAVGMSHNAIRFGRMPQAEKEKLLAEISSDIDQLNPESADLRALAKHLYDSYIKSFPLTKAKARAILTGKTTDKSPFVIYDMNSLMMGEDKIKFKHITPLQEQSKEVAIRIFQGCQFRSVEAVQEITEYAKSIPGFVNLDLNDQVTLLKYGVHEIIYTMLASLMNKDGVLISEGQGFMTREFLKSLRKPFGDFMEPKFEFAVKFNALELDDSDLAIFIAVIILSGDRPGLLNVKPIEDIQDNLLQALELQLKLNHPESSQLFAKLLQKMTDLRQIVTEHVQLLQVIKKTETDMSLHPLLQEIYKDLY
Chain of human Retinoid X Receptor beta (RXRb), RXRB (gene 6257) (P28702 whole entry, looked up, the tested form may be a part): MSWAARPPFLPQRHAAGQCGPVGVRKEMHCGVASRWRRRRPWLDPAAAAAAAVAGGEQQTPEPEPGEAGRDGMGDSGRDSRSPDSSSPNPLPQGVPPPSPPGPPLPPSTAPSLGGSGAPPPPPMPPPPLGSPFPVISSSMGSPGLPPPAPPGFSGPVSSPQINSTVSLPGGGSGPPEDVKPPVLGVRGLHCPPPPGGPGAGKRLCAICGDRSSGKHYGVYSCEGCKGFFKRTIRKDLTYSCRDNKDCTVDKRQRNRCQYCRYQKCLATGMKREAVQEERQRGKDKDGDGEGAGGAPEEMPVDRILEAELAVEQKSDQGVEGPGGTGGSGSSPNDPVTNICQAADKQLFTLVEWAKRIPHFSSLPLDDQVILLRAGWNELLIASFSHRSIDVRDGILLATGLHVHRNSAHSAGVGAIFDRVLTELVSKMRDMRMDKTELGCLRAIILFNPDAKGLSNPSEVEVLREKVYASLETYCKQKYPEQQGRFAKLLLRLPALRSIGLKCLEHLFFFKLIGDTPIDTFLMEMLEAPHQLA
Chain of Retinoic acid receptor alpha (Homo sapiens) (P10276 whole entry, looked up, the tested form may be a part): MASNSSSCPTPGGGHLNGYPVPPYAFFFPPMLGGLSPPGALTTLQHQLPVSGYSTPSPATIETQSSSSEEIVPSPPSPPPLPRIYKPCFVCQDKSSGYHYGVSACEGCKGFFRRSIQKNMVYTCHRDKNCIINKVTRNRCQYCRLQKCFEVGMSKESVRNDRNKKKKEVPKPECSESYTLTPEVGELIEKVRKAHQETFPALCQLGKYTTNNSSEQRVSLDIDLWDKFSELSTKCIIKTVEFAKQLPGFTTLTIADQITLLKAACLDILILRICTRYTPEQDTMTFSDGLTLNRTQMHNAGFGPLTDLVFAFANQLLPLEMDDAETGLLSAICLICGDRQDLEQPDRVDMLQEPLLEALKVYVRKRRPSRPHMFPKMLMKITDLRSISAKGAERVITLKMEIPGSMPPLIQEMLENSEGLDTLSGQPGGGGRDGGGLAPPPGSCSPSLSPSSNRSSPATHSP
Chain of human Peroxisome Proliferator-activated Receptor alpha (PPARa), PPARA (gene 5465) (Q07869 whole entry, looked up, the tested form may be a part): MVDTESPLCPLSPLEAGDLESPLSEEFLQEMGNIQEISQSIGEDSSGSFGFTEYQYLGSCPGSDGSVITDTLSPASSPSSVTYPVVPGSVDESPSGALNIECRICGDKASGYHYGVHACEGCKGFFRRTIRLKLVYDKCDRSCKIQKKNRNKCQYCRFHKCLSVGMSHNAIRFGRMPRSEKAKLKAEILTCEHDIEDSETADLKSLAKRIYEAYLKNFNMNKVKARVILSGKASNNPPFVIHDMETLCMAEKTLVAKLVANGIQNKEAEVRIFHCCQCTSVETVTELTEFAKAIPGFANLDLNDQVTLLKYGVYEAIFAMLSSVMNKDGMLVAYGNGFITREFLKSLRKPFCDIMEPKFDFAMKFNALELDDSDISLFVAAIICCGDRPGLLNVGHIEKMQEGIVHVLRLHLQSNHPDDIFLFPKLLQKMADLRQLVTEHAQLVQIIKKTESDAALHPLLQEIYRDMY

For `CCOP(=S)(OCC)SCSC(C)(C)C`, the result in assay [1], in assay [2], in [3], in assay [5], in assay [7] and in [9] was inactive. For the same molecule, the result in [10], in assay [11], in assay [12], in [13], in assay [15] and in assay [16] was inactive. Besides, the AC50 in assay [4] was 29.3 µM (active); in assay [6], 3.49 µM (active) and 2.9 µM (active); in assay [8], 25.7 µM (active) and 24.6 µM (active); in assay [14], 32.5 µM (active).

As for `C=CC(=O)NCNC(=O)C=C`, the outcome in assay [1], in assay [17], in assay [3], in assay [4], in [5] and in [11] was inactive. The outcome in [13], in [14], in assay [15] and in assay [16] was inactive.

Take `CC1=C2C[C@H]3[C@@H](CC=C4C[C@@H](O)CC[C@@]43C)[C@@H]2CC[C@]12O[C@@H]1C[C@H](C)CN[C@H]1[C@H]2C`: the outcome in assay [1], in assay [2], in assay [3], in assay [18], in assay [4] and in assay [10] was inactive. The outcome in assay [11], in assay [13], in [15] and in assay [16] was inactive.

For the molecule `Oc1ccc(C(c2ccc(O)cc2)(C(F)(F)F)C(F)(F)F)cc1`, the AC50 in [1] is 34.8 µM (active); in [3], 38.3 µM (active); in assay [4] it was 12.8 µM (active); in [6], 6 µM (active) [middle of 4 runs]; in [8], 5 µM (active) [middle of 4 runs]; in assay [10], 30.1 µM (active). Besides, the concentration at half-maximal activity (AC50) in assay [11] is 30.8 µM (active); in assay [12] it was 19.9 µM (active); in assay [13], 14 µM (active); in assay [15], 18.8 µM (active); in [16] it was 34.9 µM (active). Besides, the outcome in assay [2], in assay [5], in assay [7] and in assay [9] was inactive.

Take `C1CC2OC2CC1C1CO1` (stereo unspecified): the result in assay [1], in assay [3], in assay [4], in [19], in [11] and in assay [12] was inactive. Further, the result in assay [13], in [14], in assay [15] and in assay [16] was inactive.

As for `O=S(=O)(O)C(F)(F)C(F)(F)C(F)(F)C(F)(F)C(F)(F)C(F)(F)F`, the outcome in assay [1], in assay [2], in [3], in assay [4], in [6] and in assay [19] was inactive. For the same molecule, the call in assay [7], in assay [8], in assay [10], in assay [11], in assay [12] and in assay [13] was inactive. The result in assay [15] and in assay [16] was inactive. Further, in assay [5], the AC50 was 32.5 µM (active) and 79.5 µM (active) and 61.7 µM (active).

The term AC50 denotes the midpoint of the concentration-response curve, whichever way the signal moves.
